Results taken from PubChem BioAssay (NCATS).
Records with an inconclusive call do not appear. The source made the active and inactive calls. The call rests on the fitted dose curve; in most records, active means well fitted inhibition curve with a large enough effect; inconclusive means small, poorly fitted or top-dose-only effect; inactive means flat fitted curve, though single readings scatter.

Test: Cytometry Cell-Based qHTS for Inhibitors of the mTORC1 Signaling Pathway in MEF cells (AID 2668);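 on activity change, negative = inhibition: Tsc2-/- p53-/- mouse embryonic fibroblasts stably re-expressing wild-type Tsc2; percent cells positive for phospho-rpS6 Ser235/236 relative to propidium iodide stain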
Conditions: mTORC1 pathway readout; series mostly up to 38.3 µM; activity change, negative = inhibition: at the top concentration
From the text: NIH Molecular Libraries Probe Production Centers Network [MLPCN]
NIH Chemical Genomics Center [NCGC]
Assay Submitter (PI): Blenis, John; Hoffman, Greg; Harvard University
NCGC Assay Overview: The mammalian target of rapamycin (mTOR) is an intracellular serine/threonine kinase Aberrant regulation of mTOR signaling plays a causative role in a number of human diseases, including cancer, benign tumors such as lymphangioleiomyomatosis (LAM) and Tuberous Sclerosis Complex (TSC), and metabolic diseases such as diabetes and obesity. This project aims to identify inhibitors of ribosomal protein S6 (rpS6) phosphorylation. The phosphorylation of rpS6 is a key event downstream of mTOR activation. The assay uses a phospho-specific antibody of phospho-rpS6 to detect inhibitors of mTOR activation. Mutations in the Tsc1 and Tsc2 genes are the underlying genetic lesions responsible for TSC, causing constitutive activation of the mTORC1 pathway and leading to profound effects on cell metabolism. Aberrant metabolism in cancer has recently received significant attention as a target to develop therapeutic agents in the treatment of cancer.1 As Tsc2-/- cells have lost the ability to respond to energy and growth factor deprivation, these cells are unable to properly down regulate cellular biosynthetic processes in response to metabolic stress, and are thus extremely sensitive to glucose deprivation-induced death.2 A central goal of this project is to explore the unique cell survival and metabolic properties of cells with Tsc1 or Tsc2 by screening for compounds that selectively target the Tsc2-/- MEFs by screening both Tsc2-/- and WT MEF cell lines. We hope to better understand these aspects of TSC physiology in order to exploit them for therapeutic benefit.
NCGC Acumen Assay Protocol:
For quantitative high throughput analysis of mTORC1 signaling, we developed a cell-based assay for immuno-fluorescence based detection of rpS6 phosphorylation on the Acumen Explorer that will be used a platform for the primary small molecule screen. Mouse embryonic fibroblasts (MEFs) are cultured in 1536-well plates using DMEM + 10% FBS. Twenty-four hrs after plating, test compounds (solubilized in DMSO) are delivered and incubated with the cells for 24 hrs at 37 degree Celsius. Following the incubation, media with compound is aspirated and the cells are fixed in 4% paraformaldehyde (PFA) containing PBS + 0.2% TX-100. Next, PFA is aspirated, cells are washed two times with PBS plus 0.2% TX-100 and the cells are blocked for 1 hr at room temperature (blocking buffer: LiCOR Blocking Buffer plus 0.2% TX-100). This is followed by aspiration and staining with Alexa-488 conjugated-phospho-rpS6 Ser235/236 antibody for 2 hours at room temperature (Cell Signaling Technology # 4803, 1:50 dilution in blocking buffer). Cells are washed two times with PBS plus 0.2% TX-100, and stained with 10 uM propidium iodide (PI) for 20-25 minutes for cell number measurement (1:500 dilution of Hoescht staining is also added for IN Cell imaging). The plates are scanned on the Acumen Explorer laser scanning instrument (TTP Labtech) using the 488nm laser for simultaneous excitation of the Alexa-488 and PI. The fluorescence emission from the Alexa-488 conjugated rpS6 phospho-235/236 antibody staining is selected using a […] band pass filter. Fluorescence emission from the PI stain is selected using a 575-640 nm band pass filter. The normalized phospho-S6 staining is calculated as the ratio of the integrated Alexa 488 intensity divided by the integrated PI intensity for the single concentration rapamycin control (7.5 nM) and DMSO columns. […] Inhibition of the pathway is defined based on the normalized phospho-S6 intensity in rapamycin treated cells. […]
Potency means the concentration at half of the fitted maximal effect.

Structure (SMILES)	activity change, negative = inhibition	Potency
N[C@H](CO)C(=O)O	6.2% (inactive)	
C[C@]12CC[C@@H]3c4ccc(O)cc4CC[C@H]3[C@@H]1CC[C@@H]2O	4.21% (inactive)	
Nc1cc(Cl)c(NC2=NCCN2)c(Cl)c1	-1.01% (inactive)	
C[N+]1(CCCCC[N+]2(C)CCCC2)CCCC1	5.13% (inactive)	
CC(CCc1ccccc1)NCC(O)c1ccc(O)c(C(N)=O)c1 (centres undefined)	5.41% (inactive)	
O=C1CCC(c2ccc(-n3ccnc3)cc2)=NN1	17% (inactive)	
C[C@@H]1C(=O)NC2=Nc3cccc(Cl)c3CN21	-9.62% (inactive)	
CCC(NC(C)C)C(O)c1ccc(O)c(O)c1 (centres undefined)	-23% (inactive)	
O=C(O)c1cc2cc(Cc3cccnc3)ccc2o1	-4.21% (inactive)	
CC1(C)CCC(NC(=O)[C@@H](N)CCC(=O)O)CC1	3.65% (inactive)	
CC(C)COC(=O)OCN1C(=O)CN(CCN2CC(=O)N(COC(=O)OCC(C)C)C(=O)C2)CC1=O	-7.25% (inactive)	
CCCn1c(=O)[nH]c(=O)c2[nH]cnc21	-4.31% (inactive)	
COc1cc(NS(C)(=O)=O)ccc1Nc1c2ccccc2nc2ccccc12		0.521 µM (active)
CCCC1O[C@@H]2C[C@H]3[C@@H]4CCC5=CC(=O)C=C[C@]5(C)[C@H]4[C@@H](O)C[C@]3(C)[C@]2(C(=O)CO)O1 (some centres undefined)	-28.3% (inactive)	
C1CCc2nnnn2CC1	0.26% (inactive)	
CNCCC(Oc1ccccc1C)c1ccccc1 (centres undefined)	-0.651% (inactive)	
CC(=O)O[C@H]1C[C@@H]2CC[C@@H]3[C@H](CC[C@@]4(C)[C@H]3C[C@H]([N+]3(C)CCCCC3)[C@@H]4OC(C)=O)[C@@]2(C)C[C@@H]1[N+]1(C)CCCCC1	-0.0981% (inactive)	
COC(=O)[C@H]1[C@H]2C[C@H]3c4[nH]c5ccccc5c4CCN3C[C@H]2CC[C@@H]1O	1.36% (inactive)	
N[C@@H](Cc1cnc[nH]1)C(=O)O	4.16% (inactive)	
